# Data published in PMC4336329 (PLoS ONE, 2015).
# Out of some 310,000 compounds screened, about 2,200 (0.71%) showed an effect of 50% or more. Effects have a minus sign here. Only a selection was taken, and strong results are over-represented in it overall.
# Target: human ether-à-go-go-related gene (hERG) potassium channel (human, UniProt Q12809)
# Test: primary screen, population patch clamp on CHO cells stably expressing hERG; higher = less effect of the substance
# human ether-à-go-go-related gene (hERG) potassium channel, sequence (Q12809 whole entry, looked up): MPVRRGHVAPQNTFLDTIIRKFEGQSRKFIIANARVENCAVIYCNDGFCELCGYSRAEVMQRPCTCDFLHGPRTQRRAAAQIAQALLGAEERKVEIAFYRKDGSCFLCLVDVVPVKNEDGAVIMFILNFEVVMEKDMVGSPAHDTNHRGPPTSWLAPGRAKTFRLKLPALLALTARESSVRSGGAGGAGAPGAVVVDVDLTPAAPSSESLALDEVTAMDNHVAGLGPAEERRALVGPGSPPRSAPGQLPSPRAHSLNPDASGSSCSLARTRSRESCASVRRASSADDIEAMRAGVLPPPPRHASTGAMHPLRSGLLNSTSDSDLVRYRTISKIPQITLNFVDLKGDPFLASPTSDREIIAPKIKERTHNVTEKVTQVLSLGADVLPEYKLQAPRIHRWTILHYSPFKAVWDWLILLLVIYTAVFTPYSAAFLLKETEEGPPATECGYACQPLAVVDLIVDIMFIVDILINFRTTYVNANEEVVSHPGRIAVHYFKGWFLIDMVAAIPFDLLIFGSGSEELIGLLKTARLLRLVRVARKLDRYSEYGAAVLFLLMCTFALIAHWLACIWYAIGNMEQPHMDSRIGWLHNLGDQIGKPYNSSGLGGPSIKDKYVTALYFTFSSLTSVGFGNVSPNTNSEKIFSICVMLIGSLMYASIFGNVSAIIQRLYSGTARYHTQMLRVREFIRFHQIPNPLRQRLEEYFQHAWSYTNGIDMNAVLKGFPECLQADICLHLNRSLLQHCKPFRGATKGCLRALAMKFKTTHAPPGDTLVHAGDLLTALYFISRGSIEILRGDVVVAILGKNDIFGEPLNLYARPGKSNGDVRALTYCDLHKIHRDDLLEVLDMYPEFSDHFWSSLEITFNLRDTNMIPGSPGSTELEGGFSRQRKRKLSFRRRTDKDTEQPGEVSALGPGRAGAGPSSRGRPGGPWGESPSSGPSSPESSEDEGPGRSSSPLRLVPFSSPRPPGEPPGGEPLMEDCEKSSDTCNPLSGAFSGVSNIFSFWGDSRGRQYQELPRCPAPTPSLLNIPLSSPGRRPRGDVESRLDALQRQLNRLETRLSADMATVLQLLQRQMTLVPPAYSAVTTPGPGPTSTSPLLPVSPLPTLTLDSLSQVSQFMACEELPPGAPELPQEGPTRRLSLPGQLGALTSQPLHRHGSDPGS
row,Compound,"hERG current change (%, negative = inhibition) at 1uM [%]"
1,CCn1c(SCC(=O)Nc2ccc(C(C)=O)cc2)nc2nc3c(cc2c1=O)COC(C)(C)C3,14.1
2,CC12CC3CC(C)(C1)CC(C(=O)NNC(=O)c1ccncc1)(C3)C2,-7.13
3,Br.CCOC(=O)CN1C2=NCCN2c2ccccc21,15.4
4,CCOC(=O)c1c(NC(=S)Nc2ccc(OCC)cc2)sc2c1CCN(C)C2,-11
5,COc1ccccc1C(C)Nc1nc(-c2cccnc2)nc2ccccc12 (stereo not shown),12.2
6,CNC(=S)NNC(=O)c1cccc(N(C)C)c1,2.36
7,Cc1c(O)ccc(C(=O)CN2CCN(c3ccccc3)CC2)c1O,13.2
8,O=C(NNc1ccc(-c2csnn2)cc1)c1ccccc1C(F)(F)F,9.16
9,Cc1cccn2c(=O)c3cc(C(=O)NC4CCCC4)sc3nc12,2.15
10,COc1ccc(-n2c(SCC(=O)Nc3nc(C)cs3)nnc2-c2ccoc2C)cc1,-85
11,CCn1c(SCC(=O)Nc2ccccc2)nc2nc3c(cc2c1=O)COC(C)(C)C3,-12.4
12,CN(CCc1ccccn1)Cc1ccc(Cl)cc1Cl,-54.1
13,CC(C)CN(C(=O)COC(=O)c1cnc(Cl)c(Cl)c1)c1c(N)n(Cc2ccccc2)c(=O)[nH]c1=O,8.68
14,Cn1cc(/C=N/NC(=O)c2ccc(C#N)cc2F)c2ccccc21,12.6
15,Cc1ccc(CN2CCN(Cc3ccc(OCCO)cc3)CC2CCO)o1 (stereo not shown),1.83
16,CC(C)(C)c1ccc(OC(=O)c2ccc(-n3cncn3)nc2)cc1,10.9
17,O=C(c1ccc2c(c1)OCO2)C1CCCN(Cc2ccccn2)C1 (stereo not shown),-13
18,CCOC(=O)c1c2n(c3c(NCc4ccccc4)ncnc13)CCCC2,-70.3
19,Cl.OC(COCc1ccc(Cl)cc1)CN1CCCCC1 (stereo not shown),0.152
20,O=C(O)CCn1cc(C=C2C(=O)NC(=O)NC2=O)c(-c2cc3ccccc3oc2=O)n1,20.6
21,COC(=O)c1cc(S(=O)(=O)NCC2CCN(Cc3cc(C)ccc3C)CC2)c[nH]1,2.48
22,CCN1CCN(c2ccc(S(=O)(=O)N3CCOCC3)cc2NC(=O)/C=C/c2ccc([N+](=O)[O-])cc2)CC1,-50.5
23,CCCC(C(=O)NC(C)(C)CC)N(CC1CCCO1)C(=O)CNS(=O)(=O)c1ccc(F)cc1 (stereo not shown),-12.1
24,CC(C(=O)N1CCc2ccccc21)N1CCN(Cc2ccccc2)CC1 (stereo not shown),4.18
25,COc1ccc(C(CCNCc2ccc(N(C)C)cc2)c2ccccc2OC)cc1 (stereo not shown),-18.4
26,COc1ccc(C(=O)NC2CCC(O)CC2)cc1S(=O)(=O)NCc1ccc(Cl)cc1 (stereo not shown),-0.258

row,Compound,"hERG current change (%, negative = inhibition) at 1uM [%]"
1,CC1CCCN(CCCOc2ccc([N+](=O)[O-])cc2)C1.O=C(O)C(=O)O (stereo not shown),-77.4
2,CCCCOc1ccc(CN(C)c2ncnc(N)n2)cc1,-1.16
3,CS(=O)(=O)O.Oc1ccc(C2CNCCc3c2cc(O)c(O)c3Cl)cc1 (stereo not shown),-0.982
4,c1ccc(CCCCN2C(Nc3ccccc3)=NC[C@@H]2Cc2ccccc2)cc1,-39.7
5,O=C(NCc1ccccc1)/C(=C\c1ccc([N+](=O)[O-])cc1)NC(=O)c1ccco1,-19.6
6,CC(=O)c1c(C(C)=O)c(C)n(C(c2ccccc2)c2ccccc2)c1C,-4.36
7,CCCCCc1nc2c(c3c1CCCC3)CCCC2,-51.7
8,Cc1ccccc1CN1CCN(CC(=O)NCCCN2CCN(c3ccc(F)cc3)CC2)C1=O,-52
9,Nc1nnc(C(F)(F)F)s1,4.92
10,Cc1nc(NC(=O)c2ccccc2[N+](=O)[O-])sc1C(=O)N(C)C,16.4
11,CCN1/C(=C/c2ccc3ccc(C)cc3[n+]2CC)Sc2ccccc21.[I-],-63.6
12,O=C(NCCS(=O)(=O)NCc1ccccn1)c1ccccc1,8.81
13,O=C(/C=C/c1ccccc1)C1=C(O)C(=O)N(CCO)C1c1ccccc1[N+](=O)[O-] (stereo not shown),11.9
14,COc1ccc(Cc2nnc(SCC(=O)Nc3ccc(C)c(Cl)c3)[nH]c2=O)cc1,5.51
15,CCCn1c2c(c(=N)c3c1CCC3)CCC2.I,8.15
16,CCOc1ccc2oc(C(=O)NCc3ccccc3CN3CCCC3)c(C)c2c1,-12.2
17,O=C(CCN1CCN(c2ccccc2)CC1)N/N=C/c1ccc([N+](=O)[O-])o1,-58.5
18,CCN(CCn1cccn1)C(=O)CC1C(=O)NCCN1Cc1ccc(OC)c(OC)c1 (stereo not shown),2.76
19,CCc1ccc(CN2CCC(N3CCC(C(=O)N4CCCC4)CC3)CC2)o1,-28.3
20,COc1ccccc1/C(C)=N/NC(=S)NCc1ccccc1,0.32
21,CCOCCCn1c(=NC(=O)c2ccc(OC)c(OC)c2)c(C#N)cc2c(=O)n3cccc(C)c3nc21,-11
22,COc1cc(Nc2c3c(nc4ccccc24)CCCC3)cc(OC)c1OC,-48.3
23,Cc1ccccc1OCC(O)CN1CCN(CC(O)COc2ccccc2C)CC1 (stereo not shown),-50.4
24,CCCn1c2ccc(C)cc2c2nnc(SCCN3CCOCC3)nc21,19
25,O=C(CN1CCCCCC1)NCc1ccccc1,11.8
26,[Cl-].[NH3+]CCCn1c(C(=O)c2ccc(Cl)cc2)c2ccc([N+](=O)[O-])cc2[n+]1[O-],-47.1
